# Structures can show the parent of a compound that is named as a salt. ± gives the standard deviation of the averaged measurements.
# Legend:
# [1] = test system: E18 rat cortical neuron-glia co-culture; assay: fiber score / MBP score (myelination specific beyond OL differentiation) (ratio); higher = more myelination-specific MBP alignment; details: treatment time: 8 days (DIV5-DIV13)
# Summary of the method: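 Papain-dissociated primary E18 rat cortical co-cultures, plated at 20,000 cells/well on poly-d-lysine/laminin 96-well plates, were exposed to library compounds at 1 or 5 µM in myelination medium between DIV5 and DIV13. Following fixation in 4 % paraformaldehyde, cultures were stained for MBP, Olig2 and DAPI, and four 10X fields per well were analysed in duplicate wells. Values are the ratio of fiber score (continuous MBP fiber length per Olig2+ nucleus) to MBP score (thresholded MBP area × intensity per Olig2+ nucleus).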
# [2] = test system: E18 rat cortical neuron-glia co-culture; assay: myelination (MBP fiber length per Olig2+ nucleus), % of 1 µM DAPT response (DMSO = 0) (% of DAPT); higher = more myelination, active = 50 or more; details: treatment time: 8 days (DIV5-DIV13)
# Summary of the method: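 Myelination, expressed as continuous straight MBP fiber length per Olig2+ nucleus, was normalised to 0.1 % DMSO as 0 and a 1 µM positive control as 100. The cultures were primary E18 rat cortical co-cultures dissociated with papain and plated at 20,000 cells/well on poly-d-lysine/laminin-coated 96-well plates. They received library compounds at 1 or 5 µM in myelination medium between DIV5 and DIV13. Analysis covered four 10X fields per well in duplicate wells after 4 % paraformaldehyde fixation and immunostaining for MBP and Olig2 with DAPI.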
SMILES,fiber score / MBP score ([1]; 1 µM),fiber score / MBP score ([1]; 5 µM),myelination ([2]; 1 µM),myelination ([2]; 5 µM)
COc1ccc(CN2CCN(C(c3ccc(F)cc3)c3ccc(F)cc3)CC2)c(OC)c1OC [Lomerizine],1.05,0.643,14.1 (inactive),-23.5 (inactive)
Clc1cccc(Cl)c1NC1=NCCN1 [Clonidine hydrochloride],0.735,0.879,-10.4 (inactive),-5.88 (inactive)
COC(=O)[C@H](c1ccccc1Cl)N1CCc2sccc2C1 [Clopidogrel],0.707,0.858,-6.76 (inactive),-2.98 (inactive)
CN1CCN(C2=Nc3cc(F)ccc3Cc3ccccc32)CC1 [Fluperlapine],1.15,0.587,6.96 (inactive),-12.9 (inactive)
CCCCCCNC(=O)n1cc(F)c(=O)[nH]c1=O [Carmofur],0.54,0.729,-30.6 (inactive),-14.4 (inactive)
Nc1nc2c(ncn2COC(CO)CO)c(=O)[nH]1 [Ganciclovir],0.944,1,-5.82 (inactive),7.82 (inactive)
CC[C@H]1OC(=O)[C@H](C)[C@@H](O[C@H]2C[C@@](C)(OC)[C@@H](O)[C@H](C)O2)[C@H](C)[C@@H](O[C@@H]2O[C@H](C)C[C@H](N(C)C)[C@H]2O)[C@](C)(O)C[C@@H](C)CN(C)[C@H](C)[C@@H](O)[C@]1(C)O [Azithromycin],0.707,0.488,-7.57 (inactive),-11.8 (inactive)
CCN1CCN(C(=O)N[C@@H](C(=O)N[C@@H]2C(=O)N3[C@@H]2SC(C)(C)[C@@H]3C(=O)O)c2ccccc2)C(=O)C1=O [Piperacillin],0.703,0.948,-13.4 (inactive),5.13 (inactive)
Cc1onc(-c2ccccc2)c1C(=O)N[C@@H]1C(=O)N2[C@@H]1SC(C)(C)[C@@H]2C(=O)O [Oxacillin],0.974,0.897,-4.75 (inactive),-10.5 (inactive)
CN(C)c1nc(N(C)C)nc(N(C)C)n1 [Altretamine],0.923,0.901,-3.29 (inactive),-4.16 (inactive)
CC(COc1ccccc1)NC(C)C(O)c1ccc(O)cc1 (stereo unspecified) [Isoxsuprine],0.798,0.841,-4.41 (inactive),-2.46 (inactive)
O=C(NCCN1CCOCC1)c1ccc(Cl)cc1 [Moclobemide],0.601,0.881,-22.1 (inactive),-5.22 (inactive)
C=CC[C@@H]1/C=C(\C)C[C@H](C)C[C@H](OC)[C@H]2O[C@@](O)(C(=O)C(=O)N3CCCC[C@H]3C(=O)O[C@H](/C(C)=C/[C@@H]3CC[C@@H](O)[C@H](OC)C3)[C@H](C)[C@@H](O)CC1=O)[C@H](C)C[C@@H]2OC [Tacrolimus],0.687,0.587,-24.6 (inactive),-22.8 (inactive)
CCc1oc2ccccc2c1C(=O)c1cc(Br)c(O)c(Br)c1 [Benzbromarone],0.764,0.919,-8.31 (inactive),-9.52 (inactive)
CN[C@@H]1[C@H](O)[C@H](NC)[C@H]2O[C@@]3(O)C(=O)C[C@@H](C)O[C@H]3O[C@@H]2[C@H]1O [Spectinomycin],0.923,1.03,-3.04 (inactive),-4.31 (inactive)
Nc1c2c(nc3ccccc13)CCCC2 [Tacrine],0.655,0.566,-9.65 (inactive),-14.9 (inactive)
CCOC(=O)[C@H](CCc1ccccc1)N[C@@H](C)C(=O)N1[C@H](C(=O)O)C[C@@H]2CCC[C@@H]21 [Ramipril],0.635 ± 0.29,0.628 ± 0.47,-11.2 (inactive),-8.93 (inactive)
CCc1ccc(CCOc2ccc(CC3SC(=O)NC3=O)cc2)nc1 (stereo unspecified) [Pioglitazone],0.868,0.501,-2.52 (inactive),-17.1 (inactive)
O=C(O[C@@H]1Cc2c(O)cc(O)cc2O[C@@H]1c1cc(O)c(O)c(O)c1)c1cc(O)c(O)c(O)c1 [Epigallocatechin gallate],0.732,1.01,-23.8 (inactive),-10.9 (inactive)
Nc1cc(N2CCCCC2)nc(N)[n+]1[O-] [Minoxidil],0.696,0.658,-26.1 (inactive),-24.5 (inactive)
CN[C@H]1CC[C@@H](c2ccc(Cl)c(Cl)c2)c2ccccc21 [Sertraline],0.689 ± 0.18,3.18,-5.38 (inactive),-24.9 (inactive)
Clc1ccc2c(c1)C(N1CCNCC1)=Nc1ccccc1O2 [Amoxapine],1.09,0.185,0.685 (inactive),-23.6 (inactive)
C[C@H]1C[C@H]2[C@@H]3CCC4=CC(=O)C=C[C@]4(C)[C@@]3(F)[C@@H](O)C[C@]2(C)[C@@]1(O)C(=O)CCl [Clobetasol],0.961,0.686,7.06 (inactive),-9.01 (inactive)
Cc1cn([C@H]2C[C@H](N=[N+]=[N-])[C@@H](CO)O2)c(=O)[nH]c1=O [Zidovudine],0.929,0.666,11.9 (inactive),-21.5 (inactive)
COC(=O)CCc1ccc(OCC(O)CNC(C)C)cc1 (stereo unspecified) [Esmolol],1.07,0.988,2.16 (inactive),-0.768 (inactive)

SMILES,fiber score / MBP score ([1]; 1 µM),fiber score / MBP score ([1]; 5 µM),myelination ([2]; 1 µM),myelination ([2]; 5 µM)
Cn1c(=O)c2nc[nH]c2n(C)c1=O [Theophylline],0.93,0.671,-7.88 (inactive),-20.2 (inactive)
CC(=O)CCCCn1c(=O)c2c(ncn2C)n(C)c1=O [Pentoxifylline],0.817 ± 0.062,0.839 ± 0.17,-4.66 (inactive),-23.8 (inactive)
CCCC(=O)O[C@]1(C(=O)COC(=O)CC)CC[C@H]2[C@@H]3CCC4=CC(=O)CC[C@]4(C)[C@H]3[C@@H](O)C[C@@]21C [Hydrocortisone buteprate],1.04,1.22,5.43 (inactive),12.1 (inactive)
N[C@@H]1CONC1=O [Cycloserine],0.562 ± 0.18,0.637,-22.5 (inactive),-32.4 (inactive)
CS(=O)(=O)OCCCCOS(C)(=O)=O [Busulfan],0.646,1.46,-6.35 (inactive),46.7 (inactive)
CC1(C)S[C@@H]2[C@H](NC(=O)[C@H](N)c3ccccc3)C(=O)N2[C@H]1C(=O)O [Ampicillin],0.301,0.192,-16.3 (inactive),-18.9 (inactive)
CC(C)NCC(O)COc1ccc(COCCOC(C)C)cc1 (stereo unspecified) [Bisoprolol],0.546,0.728,-58.3 (inactive),-38.2 (inactive)
CCCCNc1cc(C(=O)O)cc(S(N)(=O)=O)c1Oc1ccccc1 [Bumetanide],0.846,0.859,-8.01 (inactive),-11.3 (inactive)
N#Cc1ccc(C(c2ccc(C#N)cc2)n2cncn2)cc1 [letrozole],0.937,1.09,-16.4 (inactive),2.49 (inactive)
O=C1NC(=O)C(c2ccccc2)(c2ccccc2)N1 [Phenytoin],0.39,0.762,-17.5 (inactive),-20.9 (inactive)
Nc1nc2ccc(OC(F)(F)F)cc2s1 [Riluzole],0.879,0.478,-26.1 (inactive),-52.5 (inactive)
Cc1ccc(Cl)c(Nc2ccccc2C(=O)O)c1Cl [Meclofenamic acid],0.788,0.864,-26 (inactive),-2.96 (inactive)
Nc1ncnc2c1ncn2[C@@H]1O[C@H](CO)[C@@H](O)[C@@H]1O [Vidarabine],0.8,1.2,-13.9 (inactive),24.3 (inactive)
CCCN[C@H]1CCc2nc(N)sc2C1 [Pramipexole],0.851 ± 0.02,0.903 ± 0.21,-6.49 (inactive),-14.4 (inactive)
O=C(c1ccccc1)c1ccc2n1CCC2C(=O)O (stereo unspecified) [Ketorolac],0.853,1.12,-4.81 (inactive),2.63 (inactive)
Cc1cnc(C(=O)NCCc2ccc(S(=O)(=O)NC(=O)NC3CCCCC3)cc2)cn1 [Glipizide],1.13,0.658,2.75 (inactive),-12.8 (inactive)
CCCNC(=O)NS(=O)(=O)c1ccc(Cl)cc1 [Chlorpropamide],0.614,1.05,-30.5 (inactive),-5.62 (inactive)
CC(=O)[C@H]1CC[C@H]2[C@@H]3C[C@H](C)C4=CC(=O)CC[C@]4(C)[C@H]3[C@@H](O)C[C@]12C [Medrysone],1.11,1.1,5.47 (inactive),6.18 (inactive)
C[C@H]1O[C@H](O[C@H]2[C@H](O)[C@@H](O)[C@@H](O[C@H]3[C@H](O)[C@@H](O)C(O)O[C@@H]3CO)O[C@@H]2CO)[C@H](O)[C@@H](O)[C@@H]1N[C@H]1C=C(CO)[C@@H](O)[C@H](O)[C@H]1O (stereo partly specified) [Acarbose],0.856,0.99,-11.8 (inactive),-6.72 (inactive)
O=C1[C@H](CC[C@H](O)c2ccc(F)cc2)[C@@H](c2ccc(O)cc2)N1c1ccc(F)cc1 [Ezetimibe],0.641,0.648,-31.2 (inactive),-37.1 (inactive)
CN1[C@@H](CC(=O)c2ccccc2)CCC[C@H]1C[C@H](O)c1ccccc1 [Lobeline],0.981,0.451,2.9 (inactive),-19.7 (inactive)
CN(CCO)CC(O)Cn1cnc2c1c(=O)n(C)c(=O)n2C (stereo unspecified) [Jupal],0.827,0.635,-7.05 (inactive),-10.5 (inactive)
O=C(c1ccc(F)cc1)C1CCN(CCn2c(=S)[nH]c3ccccc3c2=O)CC1 [Altanserin],0.994,0.605,0.872 (inactive),-16.1 (inactive)
O=C(O)CCNC(=O)c1ccc(/N=N/c2ccc(O)c(C(=O)O)c2)cc1 [Balsalazide],0.862,0.833,-5.47 (inactive),-9.22 (inactive)
